Among the test systems are T-47D breast; BT-549 breast; MDA-MB-435 melanoma; SW-620 colon; MCF7 breast; HCT-116 colon; KM12 colon; HCC-2998 colon.
Common to all, as to assay: NCI-60 one-dose screen, 48 h (100 = growth as untreated, 0 = no growth, -100 = all killed)
Conditions in all cases: 10 µM unless noted

This passage reports growth results from PubChem BioAssay (NCI).

The structures appear in SMILES notation. Compounds without any hit were thinned out: in the full panel of roughly 83,000, 20% have a hit.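 48-hour exposure, single concentration, 96-well plates; percent growth endpoint where 0 means no net growth. Active: below 10.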 Unmarked numbers belong to inactive results. Activity calls are given as the source filed them.

Take `COc1ccc(N)cc1C(=O)Nc1cccc(-c2cc(=O)c3c(OC)c(OC)c(OC)cc3o2)c1`: the growth is 41.7% with T-47D breast; 51.2% with BT-549 breast; 77.4% with MDA-MB-435 melanoma; 91.4% with SW-620 colon; 45.2% with MCF7 breast; 65.5% in the assay on HCT-116 colon. The growth with KM12 colon was 63.6%.
As for `CS(=O)c1nccc(-c2c(-c3ccc(F)c(OCc4ccccc4)c3)nc3sccn23)n1` (centres undefined), the growth is -11.6% (active) in the assay with T-47D breast; 109% in the assay with BT-549 breast; 104% with MDA-MB-435 melanoma; 87.9% in the assay with SW-620 colon; -44.7% (active) in the assay with MCF7 breast; 63.6% in the assay on HCT-116 colon. In addition, in the assay with KM12 colon, the growth is 77%.
Consider `CCN1CCN(Cc2ccc(C(=O)Nc3nc4ccc(Oc5ccnc(C(=O)NC)c5)cc4s3)cc2C(F)(F)F)CC1`, for which the growth with T-47D breast was 18.7%; with BT-549 breast it was 45.3%; in the assay with MDA-MB-435 melanoma it was 46%; with SW-620 colon, -17.2% (active); in the assay on MCF7 breast it was 16.3%; in the assay with HCT-116 colon, 18%. In the assay with KM12 colon, the growth is 48.4%.
As to `CN1CCN(c2ccc(NC(=O)Nc3ccc4c(ccn4-c4cccc(C(N)=O)n4)c3)cc2C(F)(F)F)CC1`, the growth with T-47D breast was 80.6%; in the assay with BT-549 breast, 89.9%; in the assay with MDA-MB-435 melanoma, -45.2% (active); in the assay with SW-620 colon it was -10.5% (active); with MCF7 breast it was 10.7%; with HCT-116 colon, 12.3%. Moreover, the growth with HCC-2998 colon is 63.4%; with KM12 colon, 22%.
Consider `CN1C(=O)N(C)C2C1NN=c1s/c(=C\c3ccccn3)c(=O)n12` (centres undefined), for which the growth was 108% in the assay with T-47D breast; 99.2% in the assay with BT-549 breast; 88.5% in the assay with MDA-MB-435 melanoma; 99.3% with SW-620 colon; 91.9% with MCF7 breast; 108% with HCT-116 colon. For the same molecule, in the assay with KM12 colon, the growth is 91.6%.
Take `COc1cc(/C=N/n2cnc3oc(-c4ccccc4)cc3c2=N)cc(CN2CCCC2)c1O`: the growth in the assay on T-47D breast was 93.3%; in the assay with BT-549 breast, 129%; in the assay with MDA-MB-435 melanoma, 96.6%; in the assay on SW-620 colon, -59.4% (active); in the assay with MCF7 breast, -79.3% (active); with HCT-116 colon, -77.8% (active). Besides, the results for the growth with HCC-2998 colon and in the assay with KM12 colon were 98.5% and 11.2%, respectively.
